Source: PubChem BioAssay
A selection: hits, their analogues and other compounds. The true share with any hit is near 3.7%.
Anthrax LF inh2 – blocks Bacillus anthracis lethal factor protease; P15917; multiplex microsphere protease cleavage assay, LF; inhibition, % at 10 µM; 0.12% of 360,000 active; note: plate controls were buffer without enzyme for full effect and enzyme alone for no effect
BoNT A protease – BoNT A light chain protease inhibition. multiplex microsphere protease substrate cleavage, flow cytometry. inhibition, % at 10 µM. 0.17% of 360,000 active. AID 588499; note: plate controls were buffer without enzyme for full effect and enzyme alone for no effect
MazEF act – increases E. coli MazEF RNase cleavage of RNA. AID 504720. FAM/BHQ RNA-DNA oligo cleavage fluorescence, 5 h. 0.32% of 350,000 active. activation, % at 20 µM; in the data active = activation above about 50%
BoNT F protease – inhibitors of Botulinum neurotoxin F light chain protease | inhibition, % at 10 µM | Multiplex microsphere protease cleavage assay, flow cytometry | 0.22% of 360,000 active; in the data active = inhibition above about 35%, passing the limit was not always enough; inconclusive = no clear call, values can overlap the other calls; note: plate controls were buffer without enzyme for full effect and enzyme alone for no effect
Bead autofluor – counter-screen for toxin protease inhibitors: compound fluorescence; compound autofluorescence counterscreen, microsphere flow cytometry; active compounds read high; fluorescence intensity (test concentration not listed); 3.1% of 360,000 active; AID 624483; in the data active = fluorescence intensity above about 16000; inconclusive = no clear call, values can overlap the other calls
Active calls of the source: *; ? = inconclusive; . = not tested or not shown. Cut-off read from the data, not from the text of the source, unless noted: active = inhibition above about 30%; inconclusive = no clear call, values can overlap the other calls; inactive = below that.

SMILES | Anthrax LF inh2 | BoNT A protease | MazEF act | BoNT F protease | Bead autofluor
O=C1CSC(=Nc2cc(Cl)ccc2Cl)N1 | 1.9 | 3.6 | -1.7 | 1.6 | 22505*
CCOC(=O)C1=C(c2ccccc2)Nc2ncnn2C1c1ccccn1 (centres undefined) | -0.6 | 0.6 | 3.1 | 8.5 | 3777
COc1ccc(OCCCC(=O)Nc2ccc3c(c2)OCO3)cc1 | -0.3 | -0.5 | 2.2 | -1.8 | 16175*
Cc1ccccc1NC(=O)N1CCCC(c2nc(-c3ccc(C(C)C)cc3)no2)C1 (centres undefined) | -3.0 | 0.0 | -4.5 | -3.2 | 23120*
Cn1cccc1Cc1nnc(SCC(=O)N2CCN(c3ccccc3)CC2)n1-c1ccc(F)cc1 | -2.0 | ? | 13.5 | -2.9 | 24052*
COc1ccc(OC)c(NC(=O)C2CCN(c3cc(-c4ccccc4)nc4ncnn34)CC2)c1 | 3.2 | 3.1 | 2.7 | 0.7 | 22638*
COCC(=O)NC1CCN(S(=O)(=O)c2ccc(C(=O)O)cc2)CC1 | -1.2 | -1.7 | 2.7 | 1.1 | 20353*
Cc1ccc2oc(C(=O)NCc3ccc4c(c3)OCO4)c(C)c2c1 | -1.9 | 0.7 | 6.6 | 0.9 | 4111
Cn1nnnc1SCCNCc1ccccc1F | -1.1 | -2.0 | 4.7 | -5.5 | 22828*
CCOc1ccc(S(=O)(=O)N(CC(=O)N/N=C/c2ccc(-c3ccc([N+](=O)[O-])cc3)o2)c2ccccc2)cc1 | 27.4 | 22.6 | 1.0 | 28.1 | 2614
COc1cc(Cl)c(C)cc1NC(=O)c1ccccc1NC(=O)CN1CCN(C(C)=O)CC1 | -5.1 | 0.1 | -2.9 | 7.7 | 3677
CCc1nc(OCCN(CC)CC)c2oc3ccccc3c2n1 | 0.7 | -0.4 | 2.2 | -7.9 | 6107
COc1ccc(-c2noc(N3CCC(C(=O)Nc4cc(OC)ccc4OC)CC3)n2)cc1 | -2.2 | -0.4 | 13.0 | -6.1 | 6123
COc1ccc(OC)c(N(CC(=O)N2CCC(C)CC2)S(=O)(=O)c2ccccc2)c1 | -7.4 | ? | -5.7 | 0.2 | 20367*
C[C@@H]1CNC(=O)c2c(C(=O)NC3CCN(C(=O)OC(C)(C)C)CC3)ncn21 | -3.4 | 0.0 | . | -3.5 | 4437
COc1ccc(NC(=O)C2CCCCN2S(=O)(=O)c2ccc(F)cc2)c(OC)c1 (centres undefined) | -0.6 | -1.4 | -1.7 | -7.5 | 17466*
CCCc1cc(C(N)=O)c(NC(=O)c2cc(C)on2)s1 | -14.0 | ? | 5.9 | -2.1 | 16687*
O=C(COC(=O)c1c(F)cccc1Cl)NCC1CCCCC1 | -6.5 | -0.3 | -5.6 | 3.5 | 3726
CC1=CC(C)(C)N=C(NC#N)N1 | -1.1 | 0.8 | 3.8 | 1.6 | 19967*
COC(CNC(=O)c1ccc2c(c1)nc(C)n2-c1cccc(F)c1)OC | 1.1 | -5.1 | -3.9 | -4.0 | 21945*
CC(C)N(C(=O)CSc1nnc(C2CC2)n1C1CC1)c1ccccc1 | . | . | 0.3 | . | .
Cn1nc(C(C)(C)C)cc1C(=O)N1CCC(C)(C(=O)NS(=O)(=O)C2CC2)C1 (centres undefined) | -11.4 | -0.4 | . | -5.4 | 3194
COc1ccc2c(C)cc(SCC(=O)NC3CCCC3)nc2c1 | -8.5 | -0.2 | -2.5 | 0.9 | 4171
CCCc1nc2n[nH]c(N)c2c2c1COC(C)(C)C2 | 1.0 | 2.5 | -4.0 | 2.4 | 21384*
Cc1cc(C(F)(F)F)n(-c2nc(C(=O)Nc3cccnc3)cs2)n1 | 4.5 | 0.5 | -0.9 | 6.5 | 4400
SMILES | Anthrax LF inh2 | BoNT A protease | MazEF act | BoNT F protease | Bead autofluor
CC(C)c1ccc(NC(=O)Nc2nc(C(N)c3ccccc3Cl)cs2)cc1 (centres undefined) | -5.5 | -0.3 | . | -10.5 | 3546
COc1ccc(N2C(=O)CC(Sc3nc4ccccc4s3)C2=O)cc1 (centres undefined) | -4.1 | -0.8 | 3.3 | -2.2 | 4550
O=S(=O)(Cc1ccccc1)N1CCCC(c2nc(-c3ccc(F)cc3)no2)C1 (centres undefined) | -3.5 | 1.2 | -11.4 | 3.3 | 21682*
Cc1cc(NC(=O)NC2(C(F)(F)F)Oc3ccc(Cl)cc3O2)no1 (centres undefined) | -2.8 | -0.6 | -1.2 | -0.1 | 16576*
CCCn1c(SCC(=O)Nc2ccccc2C(=O)OC)nc2c1c(=O)n(C)c(=O)n2C | 1.6 | -1.9 | 1.8 | -1.0 | 20496*
CCOC(=O)C(=O)Nc1ccccc1C(=O)Nc1ccc(OC)cc1 | -18.3 | 7.5 | 1.6 | 11.9 | 19641*
